{"source": "the supplement of paper PMC8728848", "binders": {"B1": {"name": "Lb MiSSP8 (Laccaria bicolor) (protein)", "chain": "MYFHTLFACATLMLITTAHASPTVINSLDSRKADLNGDVEARHAADWRRDSDWRRDSDWRRDSDWRRDSD"}}, "assay_in_all_cases": "glycan array binding signal (z-score within array); higher = stronger binding", "conditions_in_all_cases": "glycan notation: IUPAC condensed, linker removed", "key": {"[1]": {"target": "GlcNAc(b1-2)[GlcNAc(b1-4)]Man(a1-3)[GlcNAc(b1-4)][GlcNAc(b1-2)Man(a1-6)]Man(b1-4)GlcNAc(b1-4)GlcNAc", "how_it_was_run": "(§1)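 Arrays were curated from the Consortium for Functional Glycomics database, 3228 in total, and kept only where the protein sequence was available. Binding is expressed as a within-array Z-score. This score was averaged across arrays of the same protein sequence at different concentrations or buffers and across linkers, and negative values can be read as non-binding.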"}, "[2]": {"target": "GlcNAc(b1-3)Gal(b1-4)GlcNAc(b1-2)Man(a1-3)[GlcNAc(b1-3)Gal(b1-4)GlcNAc(b1-2)Man(a1-6)]Man(b1-4)GlcNAc(b1-4)[Fuc(a1-6)]GlcNAc", "how_it_was_run": "as §1"}, "[3]": {"target": "GlcNAc(b1-3)Gal(b1-4)GlcNAc(b1-2)[GlcNAc(b1-3)Gal(b1-4)GlcNAc(b1-6)]Man(a1-6)[GlcNAc(b1-3)Gal(b1-4)GlcNAc(b1-2)Man(a1-3)]Man(b1-4)GlcNAc(b1-4)GlcNAc", "how_it_was_run": "as §1"}, "[4]": {"target": "GlcNAc(b1-3)Gal(b1-4)GlcNAc(b1-3)Gal(b1-4)GlcNAc(b1-2)Man(a1-3)[GlcNAc(b1-3)Gal(b1-4)GlcNAc(b1-3)Gal(b1-4)GlcNAc(b1-2)Man(a1-6)]Man(b1-4)GlcNAc(b1-4)GlcNAc", "how_it_was_run": "as §1"}, "[5]": {"target": "GlcNAc(b1-3)Gal(b1-4)GlcNAc(b1-3)Gal(b1-4)GlcNAc(b1-2)Man(a1-3)[GlcNAc(b1-3)Gal(b1-4)GlcNAc(b1-3)Gal(b1-4)GlcNAc(b1-2)Man(a1-6)]Man(b1-4)GlcNAc(b1-4)[Fuc(a1-6)]GlcNAc", "how_it_was_run": "as §1"}, "[6]": {"target": "GlcNAc(b1-3)Gal(b1-4)GlcNAc(b1-3)Gal(b1-4)GlcNAc(b1-3)Gal(b1-4)GlcNAc(b1-2)Man(a1-3)[GlcNAc(b1-3)Gal(b1-4)GlcNAc(b1-3)Gal(b1-4)GlcNAc(b1-3)Gal(b1-4)GlcNAc(b1-2)Man(a1-6)]Man(b1-4)GlcNAc(b1-4)[Fuc(a1-6)]GlcNAc", "how_it_was_run": "as §1"}, "[7]": {"target": "GlcNAc(b1-4)GlcNAc(b1-4)GlcNAc", "how_it_was_run": "as §1"}, "[8]": {"target": "Man(a1-2)Man(a1-6)[Man(a1-3)]Man(a1-6)[Man(a1-2)Man(a1-2)Man(a1-3)]Man", "how_it_was_run": "as §1"}, "[9]": {"target": "Man(a1-3)[Man(a1-6)]Man(a1-6)[Man(a1-3)]Man", "how_it_was_run": "as §1"}, "[10]": {"target": "Neu5Ac(a2-3)Gal(b1-3)GlcNAc(b1-3)Gal(b1-4)GlcNAc", "how_it_was_run": "as §1"}, "[11]": {"target": "Neu5Ac(a2-3)Gal(b1-3)GlcNAc6S", "how_it_was_run": "as §1"}, "[12]": {"target": "Neu5Ac(a2-3)Gal(b1-4)GlcNAc(b1-2)Man(a1-3)[Neu5Ac(a2-3)Gal(b1-4)GlcNAc(b1-2)Man(a1-6)]Man(b1-4)GlcNAc(b1-4)GlcNAc", "how_it_was_run": "as §1"}, "[13]": {"target": "Neu5Ac(a2-3)Gal(b1-4)GlcNAc(b1-3)Gal(b1-4)GlcNAc(b1-3)GalNAc", "how_it_was_run": "as §1"}, "[14]": {"target": "Neu5Ac(a2-3)Gal(b1-4)GlcNAc(b1-3)GalNAc", "how_it_was_run": "as §1"}, "[15]": {"target": "Neu5Ac(a2-3)Gal(b1-4)GlcNAc(b1-6)[Gal(b1-3)]GalNAc", "how_it_was_run": "as §1"}, "[16]": {"target": "Neu5Ac(a2-6)Gal(b1-4)GlcNAc(b1-2)Man(a1-6)[Gal(b1-4)GlcNAc(b1-2)Man(a1-3)]Man(b1-4)GlcNAc(b1-4)GlcNAc", "how_it_was_run": "as §1"}, "[17]": {"target": "Neu5Ac(a2-6)Gal(b1-4)GlcNAc(b1-2)Man(a1-6)[GlcNAc(b1-2)Man(a1-3)]Man(b1-4)GlcNAc(b1-4)GlcNAc", "how_it_was_run": "as §1"}, "[18]": {"target": "Neu5Ac(a2-8)Neu5Ac(a2-3)Gal(b1-3)GalNAc(b1-4)[Neu5Ac(a2-3)]Gal(b1-4)Glc", "how_it_was_run": "as §1"}, "[19]": {"target": "Neu5Ac(a2-8)Neu5Ac(a2-3)Gal(b1-4)Glc", "how_it_was_run": "as §1"}, "[20]": {"target": "Neu5Ac(a2-8)Neu5Ac(a2-8)Neu5Ac(a2-3)[Gal(b1-3)GalNAc(b1-4)]Gal(b1-4)Glc", "how_it_was_run": "as §1"}, "[21]": {"target": "Neu5Ac(a2-8)Neu5Ac(a2-8)Neu5Ac(a2-3)[GalNAc(b1-4)]Gal(b1-4)Glc", "how_it_was_run": "as §1"}, "[22]": {"target": "Neu5Gc(a2-3)Gal(b1-3)GlcNAc", "how_it_was_run": "as §1"}, "[23]": {"target": "Neu5Gc(a2-8)Neu5Ac(a2-3)Gal(b1-4)GlcNAc", "how_it_was_run": "as §1"}}, "note": "The entries come from a sample that favours the strongest signals as a whole.", "data": [{"binder": "B1", "values": [{"measurement": "glycan array binding signal (z-score)", "setting": "[1]", "value": -0.64}, {"measurement": "glycan array binding signal (z-score)", "setting": "[2]", "value": 2.31}, {"measurement": "glycan array binding signal (z-score)", "setting": "[3]", "value": 0.54}, {"measurement": "glycan array binding signal (z-score)", "setting": "[4]", "value": 2.57}, {"measurement": "glycan array binding signal (z-score)", "setting": "[5]", "value": 2.43}, {"measurement": "glycan array binding signal (z-score)", "setting": "[6]", "value": 2.57}, {"measurement": "glycan array binding signal (z-score)", "setting": "[7]", "value": 0.319}, {"measurement": "glycan array binding signal (z-score)", "setting": "[8]", "value": -0.578}, {"measurement": "glycan array binding signal (z-score)", "setting": "[9]", "value": 2.36}, {"measurement": "glycan array binding signal (z-score)", "setting": "[10]", "value": -0.868}, {"measurement": "glycan array binding signal (z-score)", "setting": "[11]", "value": -0.226}, {"measurement": "glycan array binding signal (z-score)", "setting": "[12]", "value": -0.578}, {"measurement": "glycan array binding signal (z-score)", "setting": "[13]", "value": -0.343}, {"measurement": "glycan array binding signal (z-score)", "setting": "[14]", "value": -0.122}, {"measurement": "glycan array binding signal (z-score)", "setting": "[15]", "value": 3.01}, {"measurement": "glycan array binding signal (z-score)", "setting": "[16]", "value": -0.606}, {"measurement": "glycan array binding signal (z-score)", "setting": "[17]", "value": -0.668}, {"measurement": "glycan array binding signal (z-score)", "setting": "[18]", "value": -0.336}, {"measurement": "glycan array binding signal (z-score)", "setting": "[19]", "value": -0.744}, {"measurement": "glycan array binding signal (z-score)", "setting": "[20]", "value": 1.08}, {"measurement": "glycan array binding signal (z-score)", "setting": "[21]", "value": -0.82}, {"measurement": "glycan array binding signal (z-score)", "setting": "[22]", "value": -0.571}, {"measurement": "glycan array binding signal (z-score)", "setting": "[23]", "value": -0.958}]}]}
